# DAX1 inh-1: DAX1 (NR0B1) inhibitors, primary screen, cell-based, HEK293, Gal4-DAX1, luciferase luminescence. HEK293 Gal4-DAX1 luciferase reporter. inhibition, % at 6.75 µM. 340,000 tested, 0.99% active;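 active = inhibition above the mean over all tested compounds plus 3 SD, cut at about 4.2% in these data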;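 note: 0% = DAX1-transfected cells with DMSO and 100% = empty-vector control cells with DMSO; inhibition shows as a rise in luminescence from relieved DAX1 repression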
# Target sequence (P51843 207-470 limits assumed): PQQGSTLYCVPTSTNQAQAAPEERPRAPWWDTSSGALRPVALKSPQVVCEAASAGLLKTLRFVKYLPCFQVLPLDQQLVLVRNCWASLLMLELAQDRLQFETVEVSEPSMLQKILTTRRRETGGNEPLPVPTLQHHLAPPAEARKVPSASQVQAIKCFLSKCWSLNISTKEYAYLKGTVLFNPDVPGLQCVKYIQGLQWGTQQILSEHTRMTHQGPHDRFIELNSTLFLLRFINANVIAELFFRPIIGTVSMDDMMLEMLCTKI
# FXN GAA850 act: FXN promoter activators, primary screen, cell-based, luciferase luminescence, HEK293 lucGAA850. HEK293 lucGAA850 FXN promoter luciferase reporter, 24 h; percent of 10 µM SAHA response. activation, % at 6 µM. 360,000 tested, 0.56% active. AID 540364, 2011;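 active = activation above the average of all compounds screened plus 3 SD, cutoff fixed separately per campaign, cut at about 7.5% in these data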;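 note: 0% = DMSO wells and 100% = 10 µM SAHA wells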
# ssDAF12 agonist: S. stercoralis DAF-12 nuclear receptor activators, primary screen, cell-based, luminescence, HEK293, GRIP1 co-expression, lit1-tk-luc; activation, % at 6.8 µM; HEK293 ssDAF-12/GRIP1 lit1-tk-luc reporter; % of 3 µM dafachronic acid response; Nuclear hormone receptor DAF-12 (Strongyloides stercoralis); 370,000 tested, 1% active;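 active = activation above the mean over all tested compounds plus 3 SD, cut at about 0.9% in these data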;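 note: 0% = DMSO-only wells and 100% = 3 µM delta7-dafachronic acid wells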
# DAX1 inh-2: DAX1 (NR0B1) inhibitors on StAR promoter, primary screen, cell-based, luminescence, SF-1 (NR5A1), full-length DAX-1; HEK293T StAR-luciferase reporter, SF-1/DAX-1 repression relief; inhibition, % at 6.8 µM; 370,000 tested, 1.1% active;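 active = inhibition above the mean over all tested compounds plus 3 SD, cut at about 3.6% in these data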;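 note: 0% = DAX-1 cells with DMSO and 100% = cells lacking DAX-1 with DMSO; higher inhibition means more luminescence from relief of DAX-1 repression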
# hgDAF-12 ag: H. glycines DAF-12 receptor agonists, primary screen, cell-based, luminescence, HEK293, GAL4 fusion, UAS-luciferase; 370,000 tested, 1.8% active; activation, % at 6.8 µM; HEK293 GAL4-hgDAF12 UAS-luciferase reporter, agonist luminescence; normalized to butyrate control;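 active = activation above a cutoff set at the mean of all screened compounds plus 3 SD, cut at about 10% in these data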;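 note: 0% = DMSO wells and 100% = sodium butyrate wells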
# hcDAF12 agonist: H. contortus DAF-12 nuclear receptor activators, primary screen, cell-based, luminescence, HEK293, lit1-tk-luc reporter; AID 652067, 2013; 370,000 tested, 1.4% active; HEK293 hcDAF-12 lit1-tk-luc reporter; 0% DMSO, 100% Δ7-dafachronic acid; activation, % at 6.8 µM;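 active = activation above the mean of all tested compounds plus 3 SD, cut at about 5.5% in these data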;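 note: 100% = response to 3 µM Δ7-dafachronic acid high control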
# Active calls of the source: *; x = not tested or not shown. Sampled rows, rich in hits. Any-hit rate of the full collection: about 4.5%.
SMILES,DAX1 inh-1,FXN GAA850 act,ssDAF12 agonist,DAX1 inh-2,hgDAF-12 ag,hcDAF12 agonist
Nc1c(C(=O)Nc2ccc3c(c2)OCCO3)nnn1CCc1ccccc1,-0.9,-0.3,-0.9,-2.2,9.1,0.2
Cc1ccccc1-c1ccc2c(c1)[C@@H]1C[C@H](N(C)C(=O)Nc3ccccc3)[C@H]([C@H](C)O)CN1CC2,x,x,-0.3,0.2,-1.0,-1.9
CC(=O)c1ccc(-c2ccc(C(=O)NCC3CCCO3)o2)cc1 (stereo unspecified),-0.2,3.4,-1.4,1.6,-0.2,2.1
COc1ccc(OC)c(S(=O)(=O)N(CC(=O)NC2CCC(C)CC2)c2cc(C)cc(C)c2)c1 (stereo unspecified),x,x,-1.0,1.1,7.7,1.5
O=C(c1cccnc1Cl)N1CCC(Oc2cccnc2)CC1,x,x,-1.2,0.9,1.7,-1.3
CCCCc1nn2c(N)c(/C=C3\C=Nc4ccccc43)c(=O)nc2s1,0.0,1.9,2.7*,-0.6,-3.2,4.4
Cc1nn(Cc2ccccc2)c(Cl)c1C(=O)NCCc1ccccc1,1.1,5.3,0.7,3.8*,11.3*,2.4
O=C(/C=C/c1ccc(F)cc1)NC(=S)NNC(=O)[C@H]1C[C@@H]1c1ccccc1,0.3,2.5,-0.4,3.6*,5.5,0.4
Fc1ccc(-c2n[nH]c(=S)n2N=Cc2cccc(OCc3ccccc3)c2)cc1,x,x,-1.5,-0.2,2.5,-1.9
CC1Cc2cc(/C(O)=C3/C(=O)C(=O)N(CCCn4ccnc4)C3c3ccc(F)cc3)ccc2O1 (stereo unspecified),0.1,1.1,-0.7,0.2,1.7,2.3
CCOc1ccc(NC(=O)CN2CCN(c3ccc(F)cc3)CC2)cc1S(=O)(=O)N1CCCC1,1.4,-0.1,1.0*,-0.5,-0.7,-0.3
Cc1cccc(N(Cc2ccccc2)C(=O)c2cccc(S(=O)(=O)N3CC(C)OC(C)C3)c2)c1 (stereo unspecified),-3.0,-4.5,-1.8,-1.1,-4.6,-2.8
CCOC(=O)c1cc2cc3ccccc3cc2[nH]1,1.9,1.4,1.0*,1.4,9.1,4.2
COC(=O)c1ccc(C)c(NC(=O)CN(c2cc(OC)ccc2OC)S(C)(=O)=O)c1,0.7,-2.2,-1.1,4.2*,4.5,-1.0
CCN(CC)c1ccc(NC(=O)c2ccco2)c(C)c1,1.4,1.7,-1.4,-1.4,2.7,-0.4
Nc1ccc(O)c(-c2nc3ccccc3s2)c1,1.4,2.4,1.2*,2.0,7.0,4.1
O=C(Nc1ccc(Cl)cc1)Nc1cccc(C(=O)O)c1,x,6.6,-0.7,2.9,11.9*,4.7
Cn1c(N2CCOCC2)c(/C=N/O)c2ccccc21,7.5*,2.0,-0.5,0.5,0.8,4.8
COc1ccc(/C(N)=N/OC(=O)Cc2ccc(C)cc2)cc1,0.1,1.8,-1.4,-0.3,3.9,0.3
O=C(Cc1cn2ccsc2n1)NCc1ccccc1,0.0,0.0,-0.1,0.3,2.6,6.0*
O=[N+]([O-])c1cc(-c2cnc3ccccc3n2)ccc1Oc1ccc(Cl)cc1,-0.2,1.5,1.1*,0.2,3.2,1.1
c1ccc(CN2CCN(C(c3ccccc3)c3ccccc3)CC2)cc1,-1.7,-0.6,-1.3,0.2,1.2,-0.6
CCC(C)c1ccc(NC(=O)c2ccco2)cc1 (stereo unspecified),-4.2,1.3,0.3,3.1,11.3*,2.7
CCN(CC)CCCNC(=O)c1cc2c(=O)n(C)c3ccccc3c2n1C,7.5*,-0.2,-0.5,3.4,3.0,3.2
COC(=O)c1ccc(Cn2ccc3ccc(-c4ccc5ccn(C(=O)c6ccccc6OC)c5c4)cc32)cc1,x,x,-0.8,0.2,2.6,-1.2
SMILES,DAX1 inh-1,FXN GAA850 act,ssDAF12 agonist,DAX1 inh-2,hgDAF-12 ag,hcDAF12 agonist
Cc1c(NC2=C(Cl)C(=O)N(c3ccccc3Cl)C2=O)c(=O)n(-c2ccccc2)n1C,-0.3,1.6,0.9*,0.5,0.9,5.1
O=C(NC1=NCCS1)c1ccccc1,1.3,2.6,0.0,0.6,3.1,-0.6
NC(=O)c1c(N)[nH]c(C(=O)c2ccccc2)c1-c1cccc2ccccc12,x,x,1.0*,x,2.8,2.2
Cc1c(C(=O)Nc2nc3ccccc3[nH]2)oc2ccc(Br)cc12,-0.3,0.9,-0.3,0.2,4.3,-0.8
Cc1ccc2nc(-c3ccncc3)[nH]c2c1,4.0,6.7,0.2,2.5,11.3*,3.7
CC1=CCC(C(=O)O)C(C(=O)Nc2cccnc2)C1 (stereo unspecified),2.8,0.7,1.7*,0.8,1.8,2.1
O=C(COc1ccccc1F)NNC(=O)c1cccc(-n2cccc2)c1,1.2,0.2,-1.1,1.1,0.7,6.3*
CC(C)c1[nH]nc2c1C(c1ccccc1)NC2=O (stereo unspecified),x,x,-1.0,0.9,1.8,-0.6
COc1ccc(/C=C/C(=O)c2ccc(OC)cc2OC)c(OC)c1,-0.2,1.2,-1.8,-2.3,-1.9,-3.7
CCC(c1nc2ccccc2[nH]1)n1c(-c2ccc3cc[nH]c3c2)nc2ccccc21 (stereo unspecified),x,x,-0.2,1.5,5.3,3.2
CCOC(=O)c1[nH]c2ccccc2c1NC(=O)CC,-0.4,0.8,0.4,1.1,4.6,6.1*
COc1ccccc1/C=C/C(=O)NC(=S)N1CCN(C)CC1,3.5,-0.8,-1.5,3.9*,-0.3,-0.5
CC1CCc2c(sc(/N=C/N(C)C)c2C#N)C1 (stereo unspecified),4.7*,4.0,-0.6,-0.1,6.0,1.2
O=C(O)C1(Nc2ccc(Cl)cc2)CCCC1,5.3*,-0.3,-0.6,0.2,1.6,-0.4
O=C(NCCN1CCOCC1)c1cc2sccc2n1Cc1ccc(Cl)cc1,-0.5,1.8,-1.6,-0.8,0.8,-2.0
O=C(O)c1ccc(N/N=C/c2ccc3nccnc3c2)cc1,-7.5,-12.6,-3.6,-2.2,-13.6,-5.6
Cc1ccc(-n2c(SCC(=O)c3ccccc3Cl)nnc2-c2cnccn2)cc1,x,x,-0.5,1.6,0.8,-0.7
CCOC(=O)c1[nH]c2ccccc2c1NC(C)=O,1.1,0.4,-0.2,0.4,1.7,3.1

# From PubChem
